# MARV entry inh = Marburg virus entry inhibition; Marburg virus pseudotyped entry inhibition, cell reporter; Potency, µM (doses to about 37.8 µM), for inactives: at the top dose activity change, negative = inhibition, hits mostly inhibitors; hit rate 1.8% among 300,000; AID 540276; calls by dose curve; tested in HEK293 cells; further: potency means the concentration at half of the fitted maximal effect; on the % scale 0 is the no-effect control and ±100 the full control effect
# CHX counter = counter-screen hit for Shiga toxin inhibitors, cycloheximide. max response, %. cell reporter, cycloheximide protein synthesis inhibition counterscreen. hit rate 12% among 300,000. AID 2314; in the data active means max response mostly above about 13%, no sharp cut-off; inactive means mostly below about 14%; further: read at 38.3 µM for the half of the compounds with a filed dose; 0% is about no effect
# Lassa entry inh = inhibitors of Lassa virus binding or cell entry; Potency, µM (doses to about 37.9 µM), without a hit: at the top dose activity change, negative = inhibition, actives largely listed as inhibitors; AID 540256; hit rate 1.2% among 300,000; Lassa virus pseudotype entry inhibition, cell reporter; calls by dose curve; tested in HEK293 cells; further: potency means the concentration at half of the fitted maximal effect; on the % scale 0 is the no-effect control and ±100 the full control effect; nearly all actives have a fitted effect of over 50% in size
# Shiga toxin inh = inhibitors of Shiga toxin in Vero cells. Vero cells, Shiga toxin protein synthesis inhibition reporter. hit rate 9.2% among 290,000. inhibition, % at 38.7 µM. AID 2315; in the data active means inhibition mostly above about 28%, no sharp cut-off; inactive means mostly below about 43%; further: 0% is about no effect
# AMA1-RON2 inh = inhibitors of Plasmodium falciparum AMA1-RON2 interaction; AlphaScreen AMA1-biotinylated RON2 peptide binding; Potency, µM (highest dose often 58.2 µM), for inactives: top-dose activity change, negative = inhibition, most hits filed as inhibitors; hit rate 0.2% among 360,000; AID 720542; active means well fitted inhibition curve with a large enough effect; inconclusive means small, poorly fitted or top-dose-only effect; inactive means no such curve, though single readings can be large or run the other way;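 further: potency means the concentration at half of the fitted maximal effect; 0% = vehicle wells and -100% = peptide control; nearly all actives have a fitted effect of over 45% in size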
#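 AMA1 (3D7) with his tag at 25 nM final met compounds first, then biotinylated RON2 peptide at 25 nM; detection used donor plus acceptor beads, 10 µg/mL apiece, read by AlphaScreen after 30 min at room temperature.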
# Starred values were filed as active, the others as inactive; ? = inconclusive; / = no result given; ! = not active in a repeat; [ ] = remark or other dose. Many of the other results were omitted from the sample, so hits are more common in it than they were.
SMILES,MARV entry inh,CHX counter,Lassa entry inh,Shiga toxin inh,AMA1-RON2 inh
Clc1cccc(CSc2nnc(C3CCNCC3)o2)c1,-26%[46.1 µM],/,19%[46.1 µM],/,/
Cc1nc2c(ccc3nc(NC(=O)C4CC4)sc32)s1,?,52*,?,85*,3%
CN1N=C(C(=O)N2CCc3c([nH]c4ccccc34)C2c2ccccc2Cl)CCC1=O (stereo not given),?,43*,?,74*,-19%
CCc1ccc(NC(=O)CCn2c(-c3ccc(OC)cc3)cc(C(C)=O)c2C)cc1,/,/,-9%[46.1 µM],/,/
CN(C)c1ccc(CNc2nc3ccccc3n2C)cc1,/,/,/,/,-18%
O=C(N/N=C/c1ccccc1O)C1SCCCS1,/,26*,/,40,103%
O=c1cc(-c2cccc(Cl)c2)oc2cccc(O)c12,/,27*!,/,97,4%
O=C(Nc1cccc(C(F)(F)F)c1)C(=O)N1CCCCC1,17%[46.1 µM],11*,-23%[46.1 µM],24,2%
CCc1nc(OCc2ccco2)c2sc3nc4c(cc3c2n1)COC(C)(C)C4,?,4,-26%,5,-4%
Cc1cccc(C(=O)Oc2ccccc2/C=N/NC(=O)c2ccc(NC(=O)C(C)(C)C)cc2)c1,?,2,-9%,-8,4%[11.6 µM]
CCn1c2ccccc2c2cc(NC(=O)COc3ccccc3OC)ccc21,?,-3,?,-5,-22%
CCCCOc1ccc(OCCNC(=O)c2ccco2)cc1,3%[46.1 µM],20,2%[46.1 µM],57*,-2%
Cc1ccc(/C(O)=C2\C(=O)C(=O)N(C)C2c2ccccc2[N+](=O)[O-])cc1 (stereo not given),0%,37*,2%,/,1%
COc1ccc(C(=O)CSc2nc(C)cc(=O)[nH]2)cc1C,0%[46.1 µM],-3,25%[46.1 µM],-6,2%
COc1ccc2[nH]c3c4c(ccc3c2c1)C(=O)C=CC4=O,/,38*,/,89*,?
O=C(COC(=O)c1cccnc1Cl)NCc1cccs1,-1%[46.1 µM],37*,4%[46.1 µM],33,10%
COc1cc(NS(=O)(=O)c2ccc(-c3ccc(=O)[nH]n3)o2)cc(OC)c1OC,11%[46.1 µM],-2,1%[46.1 µM],-11,-1%
Cc1cc(NC(=O)c2cc(-c3ccco3)on2)no1,8%,3,9%,-11,-1%
CN1C[C@@H]2[C@@H]3C(=O)N(C)C(=O)[C@@H]3[C@](C)(C1=O)N2C(=O)c1ccc(Cl)cc1,/,/,/,/,11%
Oc1ccc(Br)cc1/C=N/Nc1nc(N2CCCCC2)nc(N2CCOCC2)n1,2.5µM*,2,-20%[46.1 µM],-10,29%
CN(C)/N=C/C=C1\CC/C(=C\c2ccc(F)c(F)c2)C1=O,/,/,/,/,-11%
CC(C)CCNC(=O)C1CCN(S(=O)(=O)c2ccc(-n3cnnn3)cc2)CC1,19%[46.1 µM],1,?,20,7%
CCc1ccccc1NC(=O)CSc1nnc(-c2ccco2)n1N,?,-2,3%,15,-10%
CC(NC(=O)COC(=O)c1ccccc1F)C1CC2CCC1C2 (stereo not given),/,/,/,/,12%
O=[N+]([O-])c1ccc2[nH]nc(-c3ccccc3)c2c1,-5%,7,-5%,-2,-18%
SMILES,MARV entry inh,CHX counter,Lassa entry inh,Shiga toxin inh,AMA1-RON2 inh
Cc1cc(C)c2nc(N3CCC(C(=O)NCc4ccccn4)CC3)sc2c1,/,47*,/,68,6%
Cc1c(NC(=O)c2ccc(-c3ccc(F)cc3)o2)cccc1-c1nc2ncccc2o1,/,/,-8%[46.1 µM],/,/
O=C1/C(=C\c2ccccc2)SC(=S)N1CCC(=O)N1CCCCC1CCO (stereo not given),/,35*,/,39*,-5%
COc1ccc(-c2ccc(SCC(=O)NC3CCCC3)nn2)cc1OC,4%,27*,?,52*,-4%
C/C(=N/Nc1ccc(C(=O)c2c(C)cc3ccccn23)cc1[N+](=O)[O-])c1ccc(O)cc1,-8%[46.1 µM],/,13%[46.1 µM],/,9%
CNS(=O)(=O)c1ccc(NC(=O)c2csc(C)c2)cc1,/,23*,/,36*,4%
CCN1CCN(Cc2c(O)ccc3c(=O)c(-c4ccccc4OC)coc23)CC1,-13%,-3,8%,-8,-9%
CN(C)c1ccc(/C=N/NC(=O)c2ccccc2)cc1,-14%[46.1 µM],33*,10µM*,53*,11%
CCCN(CC(=O)Nc1ccccc1C)C(=O)C1CCN(S(=O)(=O)c2ccccc2C(F)(F)F)CC1,-3%,/,4%[46.1 µM],/,2%
Cc1cc(-c2ccc(Cl)s2)n[nH]1,?,29*,23%,82*,7%
CCC(CC)c1nnc(NC(=O)c2ccco2)s1,?,13,13%[46.1 µM],32,-4%
O=C(NCc1ccccc1)c1ccc(OC2CSC2)cc1,?,12*,-2%,16,6%
COc1ccccc1-c1cc2nc(C)cc(C)n2n1,5%[46.1 µM],17,8%,57*,0%
NC(=S)N/N=C/c1cccc(/C=N/NC(N)=S)c1,2%,-2,21%,13,66%
COc1ccc(C(=O)c2oc3ccccc3c2NC(=O)c2cc(=O)c3ccc(C)cc3o2)cc1Cl,?,/,11%[46.1 µM],/,/
O=C(O)c1ccc2c(c1)C(=O)N(NC(=O)c1ccccc1)C2=O,2%,31*,0%,61*,1%
Nc1ccc(C(=O)Oc2ccc([N+](=O)[O-])cc2)cc1,/,51*,/,105*,1%
Cc1ccc(-n2ncc3c(=O)n(CC(=O)OCc4ccccc4)cnc32)cc1,-4%,31*,-6%,57,-5%
S=C(NCCc1ccccc1)NCCc1ccccc1,?,51*,23%,57*,-4%
S=C(NC1CC1)N1CCN(C(=S)NC2CC2)CC1,0%[46.1 µM],28*,13%[46.1 µM],7,4%
